Measured values reported in PubChem BioAssay (NCATS).
Where “and” joins values, the source holds several entries; their conditions need not be identical. Identical values can stand only once. Inconclusive results are not listed. Calls of active or inactive are those of the source. Unless noted, calls follow the shape of the dose curve; as a rule, active = well fitted curve in the direction sought with a large enough effect; inconclusive = small, poorly fitted or top-dose-only effect, or another doubt; inactive = no such curve, though single readings can be large; an effect the other way counts as inactive or inconclusive.

How the values were obtained:
[1] = Cellular Toxicity (caspase-3) Mesangial (AID 660);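 also: combined caspase 3 and 7 activity read by Caspase-Glo luminescence; cells exposed to compound for 16 h before the caspase read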
Method in brief: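 Luminescent Caspase-Glo 3/7 readout (aminoluciferin substrate cleavage, 20 min RT) after 16 h compound exposure at 37 °C of normal human mesangial cells. Signal increase normalized between DMSO basal and 100 uM tamoxifen; Hill-equation AC50.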

[2] = Cell Viability - LYMP2-021 (AID 974);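 also: compound exposure lasts 24 hours at 37 °C; % is scaled to controls: 0 for no effect and ±100 for the full control effect; nearly all actives have a fitted effect of over 55% in size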
Method in brief: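 ATP luminescence (CellTiter-Glo, 30 min RT) after 24 h compound exposure at 37 C; 2500 human lymphoblastoid cells/well, 5 h settle beforehand. Cytotoxicity = concentration-dependent ATP drop, AC50 by Hill fit.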

[3] = target: Estrogen receptor (Homo sapiens) (UniProt P03372); assay: qHTS assay for small molecule antagonists of estrogen receptor alpha signaling (AID 588513; active = well fitted curve in the direction sought with a large enough effect in the signal ratio, with a control signal flat, not every such curve was filed as active; the % refers to the signal ratio; also: % is scaled to controls: 0 for no effect and ±100 for the full control effect)
Sequence of Estrogen receptor (Homo sapiens) (P03372 whole entry, looked up): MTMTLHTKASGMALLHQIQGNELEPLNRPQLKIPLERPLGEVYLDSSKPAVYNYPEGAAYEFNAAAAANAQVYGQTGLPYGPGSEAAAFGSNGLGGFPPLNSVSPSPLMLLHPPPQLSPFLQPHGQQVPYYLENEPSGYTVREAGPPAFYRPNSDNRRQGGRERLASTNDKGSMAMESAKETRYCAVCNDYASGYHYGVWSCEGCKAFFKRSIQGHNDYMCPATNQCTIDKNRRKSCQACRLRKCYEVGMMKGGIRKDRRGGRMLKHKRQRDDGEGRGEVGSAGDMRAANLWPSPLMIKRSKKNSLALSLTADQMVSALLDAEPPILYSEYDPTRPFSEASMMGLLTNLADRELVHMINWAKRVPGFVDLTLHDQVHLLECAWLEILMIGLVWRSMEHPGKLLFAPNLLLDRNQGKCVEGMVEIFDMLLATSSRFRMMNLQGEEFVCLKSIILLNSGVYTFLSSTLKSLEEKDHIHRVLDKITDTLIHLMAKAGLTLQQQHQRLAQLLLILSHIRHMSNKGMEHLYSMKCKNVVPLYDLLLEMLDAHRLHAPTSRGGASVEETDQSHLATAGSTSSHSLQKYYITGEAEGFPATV
Method in brief: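 Beta-lactamase reporter, antagonist mode, HEK 293 GripTite cells; 0.5nM E2 stimulus, 18 h, 37 C; CCF4 dye 2 h RT; fluorescence. IC50 and efficacy from Hill fits, normalized to E2 and DMSO.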

[4] = target: Estrogen receptor (Homo sapiens) (UniProt P03372); assay: qHTS assay for small molecule agonists of estrogen receptor alpha signaling (AID 588514; calls by dose curve;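 also: 0% = vehicle only and 100% = reference agonist; nearly all actives have a fitted effect of over 70% in size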)
Method in brief: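 Read-out: CCF4 fluorescence from a beta-lactamase reporter in ER-alpha-UAS-bla HEK 293 cells after 18 hrs of compound exposure at 37 C. Normalized to 20 nM 17-beta-estradiol (100%) and DMSO (0%).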

[5] = qHTS assay for small molecule antagonists of peroxisome proliferator-activated receptor delta signaling (AID 588535; active = well fitted inhibition curve with a large enough effect in the signal ratio, with a control signal flat, not every such curve was filed as active; the % refers to the signal ratio;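 as to max response: cells co-treated with a PPAR-delta agonist as stimulator during compound exposure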); conditions: HEK293T PPARd-UAS-bla, beta-lactamase FRET ratio, 18 h; 460 nm channel
Method in brief: (§1)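 Beta-lactamase reporter read-out (405 nm excitation, 460/530 nm emission) after CCF4 loading for 2 hrs at RT. HEK293T PPAR-delta-UAS-bla cells, 2% charcoal/dextran FBS, compounds for 18 hrs at 37 C. Hill fit gave IC50 and efficacy.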

[6] = target: Peroxisome proliferator-activated receptor delta (Homo sapiens) (UniProt Q03181); assay: as above
Sequence of Peroxisome proliferator-activated receptor delta (Homo sapiens) (Q03181 whole entry, looked up): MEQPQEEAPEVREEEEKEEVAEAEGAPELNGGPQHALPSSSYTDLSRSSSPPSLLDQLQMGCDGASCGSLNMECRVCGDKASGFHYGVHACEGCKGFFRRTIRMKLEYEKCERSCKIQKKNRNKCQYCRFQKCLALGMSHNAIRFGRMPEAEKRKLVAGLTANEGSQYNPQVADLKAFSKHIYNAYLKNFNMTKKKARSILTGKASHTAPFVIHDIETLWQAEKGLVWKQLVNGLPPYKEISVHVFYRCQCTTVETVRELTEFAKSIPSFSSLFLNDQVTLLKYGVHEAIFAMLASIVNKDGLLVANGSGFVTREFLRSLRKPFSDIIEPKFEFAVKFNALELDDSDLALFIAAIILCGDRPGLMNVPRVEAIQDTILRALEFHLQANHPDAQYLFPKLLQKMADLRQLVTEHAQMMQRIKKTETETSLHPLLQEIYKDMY
Method in brief: as §1

[7] = qHTS assay for small molecule agonists of the antioxidant response element (ARE) signaling pathway (AID 651741; active = well fitted activation curve with a large enough effect in the signal ratio; the % refers to the signal ratio; also: potency is read from the fitted curve at half-maximal effect; as to activation: % of control where 0% means no effect)
Method in brief: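 HepG2 ARE-bla reporter cells, 2,000/well; 5 h settle at 37 C/5% CO2; compound pin transfer (23 nL, DMSO); 16 h at 37 C; LiveBLAzer B/G FRET substrate, 2 h RT; fluorescence intensity read.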

[8] = qHTS assay for small molecule activators of the p53 signaling pathway (AID 651743; active = well fitted activation curve with a large enough effect in the signal ratio, not every such curve was filed as active; the % refers to the signal ratio; also: % of control where 0% means no effect); conditions: HCT-116 p53RE-bla, beta-lactamase FRET ratio, 16 h; activation: stronger effect = higher value
Method in brief: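 Reporter: beta-lactamase driven by p53 response elements, stably integrated in HCT-116 cells. Cells seeded at 4,000/well, 5 h preincubation, compound (DMSO) 16 h at 37 C; B/G FRET substrate 2 h RT; fluorescence intensity read.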

[9] = Cell Viability - SH-SY5Y (AID 544); conditions: SH-SY5Y neuroblastoma cell viability; viability change, negative = cytotoxic: at 92.2 µM (top of the series);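 also: cells exposed to compound for 40 hours; 0% = DMSO alone and -100% = 100 µM tamoxifen; nearly all actives have a fitted effect of over 55% in size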
Method in brief: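 SH-SY5Y, 1500 cells/well, 5 hr pre-incubation 37 °C; cpd 40 hr 37 °C; CellTiter-Glo 20 min RT; luminescence (ATP) read. qHTS concentration-response, Hill fit → AC50. Tamoxifen, doxorubicin as positive controls.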

[10] = MultiTox-Fluor Cytotoxicity Assay - LYMP1-001 - Live Cells (AID 947);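 also: 0% = DMSO only and full inhibition = tetraoctylammonium bromide control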
[11] = target: Peroxisome proliferator-activated receptor gamma (Homo sapiens) (UniProt P37231); assay: qHTS assay for small molecule antagonists of peroxisome proliferator-activated receptor gamma signaling (AID 588537; active = well fitted inhibition curve with a large enough effect in the signal ratio, with a control signal flat, not every such curve was filed as active; the % refers to the signal ratio; also: potency is read from the fitted curve at half-maximal effect)
Sequence of Peroxisome proliferator-activated receptor gamma (Homo sapiens) (P37231 whole entry, looked up): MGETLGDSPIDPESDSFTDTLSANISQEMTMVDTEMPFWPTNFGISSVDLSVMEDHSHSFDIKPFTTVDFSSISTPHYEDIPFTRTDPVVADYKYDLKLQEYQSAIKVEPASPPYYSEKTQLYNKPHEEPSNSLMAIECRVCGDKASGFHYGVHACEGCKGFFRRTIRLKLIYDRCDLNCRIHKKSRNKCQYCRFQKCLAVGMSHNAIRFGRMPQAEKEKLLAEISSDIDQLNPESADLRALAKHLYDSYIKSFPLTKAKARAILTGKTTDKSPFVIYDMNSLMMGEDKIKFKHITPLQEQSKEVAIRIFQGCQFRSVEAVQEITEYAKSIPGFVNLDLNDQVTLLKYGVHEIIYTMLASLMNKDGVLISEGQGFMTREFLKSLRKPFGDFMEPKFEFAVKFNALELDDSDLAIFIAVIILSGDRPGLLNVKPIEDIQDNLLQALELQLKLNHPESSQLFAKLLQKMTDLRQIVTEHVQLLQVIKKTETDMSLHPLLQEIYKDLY
Method in brief: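 Read-out: CCF4 fluorescence (ex 405, em 460/530 nm) after 2 h at RT. Cells were HEK293 carrying a UAS-bla reporter and treated 16 h at 37 C with compound plus rosiglitazone (50 nM final). Normalized to rosiglitazone and DMSO.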

[12] = target: Glucocorticoid receptor (Homo sapiens) (UniProt P04150); assay: qHTS assay for small molecule antagonists of glucocorticoid receptor signaling (AID 588533; active = well fitted inhibition curve with a large enough effect in the signal ratio, with a control signal flat, not every such curve was filed as active; the % refers to the signal ratio;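 also: cells stimulated with 2 nM dexamethasone as agonist; % is scaled to controls: 0 for no effect and ±100 for the full control effect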)
Sequence of Glucocorticoid receptor (Homo sapiens) (P04150 whole entry, looked up): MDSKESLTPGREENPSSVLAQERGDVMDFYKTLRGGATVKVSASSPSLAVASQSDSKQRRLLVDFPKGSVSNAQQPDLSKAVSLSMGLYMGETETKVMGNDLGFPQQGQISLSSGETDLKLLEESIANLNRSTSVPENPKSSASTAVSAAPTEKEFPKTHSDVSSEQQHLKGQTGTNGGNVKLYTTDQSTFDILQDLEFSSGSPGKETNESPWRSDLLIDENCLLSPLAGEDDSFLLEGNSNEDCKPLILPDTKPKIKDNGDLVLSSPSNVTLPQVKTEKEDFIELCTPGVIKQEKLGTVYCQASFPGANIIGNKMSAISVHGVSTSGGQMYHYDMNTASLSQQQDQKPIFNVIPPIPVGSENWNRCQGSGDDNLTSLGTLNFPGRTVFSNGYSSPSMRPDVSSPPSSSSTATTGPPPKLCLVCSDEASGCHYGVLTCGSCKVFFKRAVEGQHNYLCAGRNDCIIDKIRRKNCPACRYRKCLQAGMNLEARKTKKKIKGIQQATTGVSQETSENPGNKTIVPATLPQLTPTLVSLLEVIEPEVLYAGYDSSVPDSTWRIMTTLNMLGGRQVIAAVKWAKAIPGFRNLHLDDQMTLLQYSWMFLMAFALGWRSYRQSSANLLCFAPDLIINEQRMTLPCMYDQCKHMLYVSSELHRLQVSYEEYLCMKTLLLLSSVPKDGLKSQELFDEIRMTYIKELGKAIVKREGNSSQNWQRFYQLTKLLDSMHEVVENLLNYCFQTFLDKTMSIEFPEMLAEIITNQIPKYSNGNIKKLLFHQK
Method in brief: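 Antagonist-mode qHTS: compound titrations added to GRE-bla HeLa cells, then dexamethasone 2 nM final; 18 h, 37 C. CCF4 FRET fluorescence normalized to dexamethasone and DMSO; IC50 from Hill fit.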

[13] = target: Peroxisome proliferator-activated receptor delta (Homo sapiens) (UniProt Q03181); assay: qHTS assay for small molecule agonists of peroxisome proliferator-activated receptor delta signaling (AID 588534; calls by dose curve;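 also: 0% = DMSO basal wells and 100% = positive control agonist at 10 µM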)
Method in brief: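 Titration series tested in agonist mode on beta-lactamase reporter cells; 18 hrs at 37 C after a 5 hr pre-incubation. Readout: CCF4 fluorescence, 2 hrs RT. Hill equation gives EC50 and maximal response.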

[14] = target: Voltage-gated inwardly rectifying potassium channel KCNH2 (Homo sapiens) (UniProt Q12809); assay: qHTS Assay for Small Molecule Inhibitors of the Human hERG Channel Activity (AID 588834);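 also: top concentration of the series differs between compounds; % is scaled to controls: 0 for no effect and ±100 for the full control effect; lower thallium flux fluorescence means stronger hERG block; nearly all actives have a fitted effect of over 50% in size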
Sequence of Voltage-gated inwardly rectifying potassium channel KCNH2 (Homo sapiens) (Q12809 whole entry, looked up): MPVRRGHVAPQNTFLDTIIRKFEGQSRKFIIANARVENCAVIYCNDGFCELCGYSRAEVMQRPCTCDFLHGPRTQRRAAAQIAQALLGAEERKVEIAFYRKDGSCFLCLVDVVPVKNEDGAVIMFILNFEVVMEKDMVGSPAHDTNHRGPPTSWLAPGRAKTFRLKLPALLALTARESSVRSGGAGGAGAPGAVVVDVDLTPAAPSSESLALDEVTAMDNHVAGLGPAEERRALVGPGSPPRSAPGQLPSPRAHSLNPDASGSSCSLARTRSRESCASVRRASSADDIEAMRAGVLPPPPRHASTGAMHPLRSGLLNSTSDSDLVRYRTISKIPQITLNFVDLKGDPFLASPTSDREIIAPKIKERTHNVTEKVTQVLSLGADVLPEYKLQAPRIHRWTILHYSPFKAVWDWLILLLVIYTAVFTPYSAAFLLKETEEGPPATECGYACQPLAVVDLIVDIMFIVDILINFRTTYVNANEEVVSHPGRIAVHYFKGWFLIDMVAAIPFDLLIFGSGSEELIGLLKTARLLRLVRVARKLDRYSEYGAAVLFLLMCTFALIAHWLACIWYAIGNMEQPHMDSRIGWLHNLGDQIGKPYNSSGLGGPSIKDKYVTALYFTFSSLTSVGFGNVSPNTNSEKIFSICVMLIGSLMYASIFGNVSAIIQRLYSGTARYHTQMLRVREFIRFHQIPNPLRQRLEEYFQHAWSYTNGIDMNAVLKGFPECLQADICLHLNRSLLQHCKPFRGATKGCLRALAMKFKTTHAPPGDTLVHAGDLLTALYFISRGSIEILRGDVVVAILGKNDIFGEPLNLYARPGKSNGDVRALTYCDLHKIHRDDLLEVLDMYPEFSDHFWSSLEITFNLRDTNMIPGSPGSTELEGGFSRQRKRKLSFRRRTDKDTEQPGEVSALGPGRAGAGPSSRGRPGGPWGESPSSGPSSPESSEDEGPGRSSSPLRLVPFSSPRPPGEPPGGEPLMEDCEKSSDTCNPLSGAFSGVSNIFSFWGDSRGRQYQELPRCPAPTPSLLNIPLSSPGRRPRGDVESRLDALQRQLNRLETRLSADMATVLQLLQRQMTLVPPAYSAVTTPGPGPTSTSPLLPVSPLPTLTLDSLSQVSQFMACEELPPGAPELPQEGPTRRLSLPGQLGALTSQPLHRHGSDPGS
Method in brief: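 Thallium-flux (FluxOR) read-out on FDSS: fluorescence read 10 s before and 2 min after stimulation buffer. hERG-BacMam-transduced U2OS cells, compound exposure about 10 min. AC50 by standard Hill equation.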

[15] = qHTS assay to identify small molecules that stimulate interleukin-8 (IL-8) secretion (AID 651758; active = well fitted activation curve with a large enough effect in the signal ratio; the % refers to the signal ratio; also: 0% is about no effect)
Method in brief: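 Compounds are added to THP-1 cells (2000 per well) and left 16 hrs at 37 C. A labeled anti-IL-8 antibody pair is then added, and IL-8 secretion is measured by time-resolved FRET after 1-3 hrs at room temperature.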

[16] = target: Cytochrome P450 3A4 (Homo sapiens) (UniProt P08684); assay: qHTS Assay for Activators of Cytochrome P450 3A4 (AID 885); also: nearly all actives have a fitted effect of over 65% in size
Sequence of Cytochrome P450 3A4 (Homo sapiens) (P08684 whole entry, looked up): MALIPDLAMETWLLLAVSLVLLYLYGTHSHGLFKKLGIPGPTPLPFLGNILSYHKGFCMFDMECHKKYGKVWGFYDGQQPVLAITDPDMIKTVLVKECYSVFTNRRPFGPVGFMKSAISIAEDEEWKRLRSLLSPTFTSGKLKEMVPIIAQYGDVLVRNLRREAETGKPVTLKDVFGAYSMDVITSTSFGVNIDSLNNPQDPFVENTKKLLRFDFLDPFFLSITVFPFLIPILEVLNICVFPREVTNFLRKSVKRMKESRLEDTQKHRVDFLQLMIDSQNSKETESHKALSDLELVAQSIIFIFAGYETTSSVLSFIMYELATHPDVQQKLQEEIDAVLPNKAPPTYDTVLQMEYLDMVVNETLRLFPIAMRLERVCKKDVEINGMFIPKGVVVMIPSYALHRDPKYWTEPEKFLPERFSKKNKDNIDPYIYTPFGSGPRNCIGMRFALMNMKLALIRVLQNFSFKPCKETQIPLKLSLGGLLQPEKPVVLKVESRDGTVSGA
Method in brief: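 Luminescent readout of luciferin formed from 25 uM Luciferin-PPXE (KM level) by 20 nM CYP3A4 in 200 mM KPO4, with 60 min NADPH-driven reaction at room temperature after 10 min compound exposure. Ketoconazole (57 uM) defined 100% inhibition.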

N#CCCC#N
inactive: outcome [1] | Potency [2] | Potency [3] | Potency [4] | outcome [6] | Potency [7] | activation [8] -0.196%
18.6%: max response [5]

C/C=C/C=O
inactive: Potency [9] | outcome [1] | outcome [10] | Potency [2] | Potency [11]

CC[N+](=O)[O-]
inactive: Potency [9] | outcome [1] | outcome [10] | Potency [2] | outcome [12] | outcome [13] | Potency [11] | Potency [14] | Potency [7] | activation [8] -3.29%

c1ccc2c(c1)CCNC2
5.94%: max response [5]
inactive: Potency [9] | outcome [1] | outcome [10] | Potency [2] | outcome [13] | outcome [6] | Potency [11] | Potency [14] | Potency [7] | activation [8] -2.09%

Nc1ccc(Cc2ccc(N)c(Cl)c2)cc1Cl
active: Potency [11] 39.8 µM
inactive: outcome [1] | outcome [10] | Potency [2] | Potency [4] | activation [8] -1.58%

O=[N+]([O-])CCO
inactive: Potency [9] | outcome [1] | Potency [3] | Potency [4] | outcome [12] | Potency [14]

c1ccc2c(c1)-c1cccc3c1c-2cc1ccccc13
active: Potency [7] 10.6 µM and 6.11 µM
inactive: Potency [3]

CC(=O)CCC(C)=O
-12.7%: max response [5]
inactive: Potency [9] | outcome [1] | outcome [10] | Potency [2] | Potency [3] | Potency [4] | outcome [12] | outcome [13] | outcome [6] | Potency [7] | activation [8] 0.727%

COc1ccccc1N
inactive: outcome [1] | Potency [2] | Potency [11] | Potency [14]

O=[N+]([O-])c1ccccc1O
inactive: outcome [1] | outcome [10] | Potency [2] | outcome [12] | Potency [11] | Potency [15]

Oc1c(Cl)cccc1Cl
inactive: Potency [9] | outcome [1] | Potency [2] | Potency [3] | Potency [4] | outcome [13] | outcome [6] | Potency [15]
38.7%: max response [5]

COc1cc(-c2ccc(N)c(OC)c2)ccc1N
inactive: Potency [9] | Potency [16] | outcome [10] | Potency [2] | outcome [13] | outcome [6] | Potency [11] | Potency [14] | activation [8] 0.265% and -0.413% and 0.709%
active: Potency [7] 1.06 µM and 2.17 µM
17.7% and -36%: max response [5]

COC(=O)c1ccccc1N
-46.7%: max response [5]
inactive: Potency [9] | outcome [12] | outcome [13] | Potency [11] | activation [8] -1.42%

CC(Cl)(Cl)Cl
inactive: Potency [9] | outcome [10] | outcome [13] | outcome [6] | Potency [11] | Potency [14] | Potency [7] | activation [8] -0.56% and -3.67% | Potency [15]
-34.9% and 9.34%: max response [5]
